This is a sample that favours compounds with a hit; in the whole collection about 1.4% have one here.
Sa RN4220 lethal = S. aureus RN4220 growth inhibition; OD600, 16 h; actives 0.33% (n = 330,000); inhibition, % (concentration not given with the values); in the data active = inhibition above about 85%;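 also: plate controls were untreated cells for no effect and reference antibiotic for full effect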
PriA SSB inh = K. pneumoniae PriA-SSBct interaction inhibition; AID 1272365; actives 0.6% (n = 430,000); AlphaScreen SSBct-PriA binding, biotinylated peptide; inhibition, % at 33 µM; in the data active = inhibition mostly above about 37%, no sharp cut-off; inactive = mostly below about 20%;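 also: plate controls were negative control peptide for no effect and reference peptide for full effect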
CCHF vOTU inh = CCHFV vOTU protease inhibition. Pep-AMC fluorescence. inhibition, % at 11.5 µM. actives 0.55% (n = 370,000). AID 651958; in the data active = inhibition above about 30%; also: 0% = vehicle wells with enzyme and 100% = no enzyme wells
Mtb hypoxia inh = reduces hypoxia-regulated biosensor signal in M. tuberculosis; M. tuberculosis hypoxia-regulated fluorescent reporter, fluorescence; fluorescence inhibition, % (concentration not given with the values); actives 0.1% (n = 300,000); AID 1159583; in the data active = fluorescence inhibition mostly above about 23%, no sharp cut-off; inactive = mostly below about 17%
Sa ugtP lethal = kills S. aureus RN4220 lacking UgtP | S. aureus RN4220 ugtP deletion, OD600 growth, 16 h | growth inhibition, % (no concentration beside the values) | actives 0.54% (n = 330,000) | AID 1259309; in the data active = growth inhibition above about 68%;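 also: plate controls were untreated wells for no effect and antibiotic for full effect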
The depositor's hits bear a star; i = inactive; · = no result shown; + = active, no number; ! = not confirmed by another sample.

SMILES | Sa RN4220 lethal | PriA SSB inh | CCHF vOTU inh | Mtb hypoxia inh | Sa ugtP lethal
O=[N+]([O-])CC(=Nc1ccc(Cl)cc1)N/N=C\c1oc(O)c2ccccc12 | · | · | 33* | · | ·
CN(C)C1C(=O)C(C(N)=O)=C(O)[C@@]2(O)C(=O)C3=C(O)c4c(O)cccc4[C@@](C)(O)C3CC12 (some centres undefined) | 100* | · | · | · | 100*
COc1ccc(C2=Nc3nc(-c4ccccc4)cn3C(c3ccc(OC)cc3)C2)cc1 (centres undefined) | -8 | 1 | -6 | -3 | 85*
Cc1onc(-c2ccccc2Cl)c1C(=O)Nc1nnc(C2CC(=O)N(c3ccccc3)C2)o1 (centres undefined) | · | -10 | · | · | ·
COc1ccc(-c2nc(/C=C3\C(C)=Nc4ccccc43)c(O)o2)cc1 | 91* | 1 | 0 | 6 | 92*
OC(CN1CCc2ccccc2C1)CN1c2ccccc2Sc2ccccc21 (centres undefined) | · | 54* | · | · | ·
CCc1ccc(Nc2n[n+](-c3ccccc3)c(-c3c(Cl)cccc3Cl)s2)cc1 | 100* | 66* | 0 | · | 100*
Cc1ccc(CS(=O)Cc2ccc(C(=O)N3CCN(c4ccc(F)cc4)CC3)o2)cc1 (centres undefined) | -3 | 7 | 5 | 3 | 29
CC(=NNC(=S)N(Cc1ccccn1)Cc1ccccn1)c1cnccn1 | · | 94* | 13 | · | ·
Cc1cc(N2CCCC2)nc(Nc2ccc(NS(=O)(=O)c3ccc(I)cc3)cc2)n1 | · | 44* | · | · | ·
Cc1cc2cc(CNC(=O)NC3CCCCC3)ccc2n1C | 1 | 45*! | 3 | 18 | 8
COc1ccc(CSC2=C(C#N)C(=O)NC3(CCCCC3)S2)cc1 | · | · | 19 | · | ·
O=C(c1ccc(Br)cc1)c1ccc(N2CCOCC2)c([N+](=O)[O-])c1 | · | 82* | · | · | ·
Fc1ccc2c(c1)C(c1ccc(N3CCOCC3)cc1)=NNC(c1cccs1)=N2 | -2 | 40* | · | -2 | -3
CC(=O)O/N=C(/N)c1cnn2c(C(F)(F)F)cc(C(F)(F)F)nc12 | · | i | · | · | ·
COc1ccc(/C=N/NC(=S)Nc2ccccc2[N+](=O)[O-])cc1O | · | · | 0 | · | ·
Cc1ccc(-c2nc3ccccc3o2)cc1NC(=S)NC(=O)/C=C/c1ccco1 | 6 | 12 | 11 | · | 25
CCC(C)(C)c1ccc(OCCCC[n+]2ccccc2)c(C(C)(C)CC)c1 | 101* | · | 19 | · | 100*
O=C(Nc1nc(-c2ccccn2)cs1)c1cccc(S(=O)(=O)N2CCOCC2)c1 | · | 81* | 14 | · | ·
O=C1C(c2ccccc2)=C(N2CC2)c2ccccc21 | -2 | 41* | 10 | · | 4
COc1ccc(CC(=O)Nc2nnc(-c3cc(C)nn3C)o2)cc1 | · | 5 | · | · | ·
O=C(Nc1ccccc1)Nc1cc(Cl)cc(Cl)c1 | · | -24 | 3 | · | ·
Cc1cc(C)c2sc(N(CCCN(C)C)C(=O)c3ccc(S(=O)(=O)N4CCc5ccccc5C4)cc3)nc2c1 | · | -10 | · | · | ·
O=C(Nn1c(SCc2ccc(F)cc2)nc2ccsc2c1=O)c1ccccc1 | 83* | 4 | -3 | 7 | 76
O=S(=O)(c1ccc(Cl)cc1)c1nc(-c2ccco2)oc1N1CCOCC1 | 4 | -2 | -1 | 14 | 8
SMILES | Sa RN4220 lethal | PriA SSB inh | CCHF vOTU inh | Mtb hypoxia inh | Sa ugtP lethal
O=C(Nc1cccc([N+](=O)[O-])c1)NC1CCS(=O)(=O)C1 (centres undefined) | 3 | -19 | -3 | -1 | 8
CNc1cc(Cl)c2nonc2c1[N+](=O)[O-] | 94* | -13 | 20 | · | 98*
COc1cccc(-c2nnc3sc(-c4ccccn4)nn23)c1 | 2 | -20 | 5 | · | -10
CC(=O)Nc1cc(OC(C)=O)c2nonc2c1OC(C)=O | 8 | 0 | 101* | 20 | -3
O=C(/C=C/c1ccco1)NC(=S)NNC(=O)c1cnccn1 | · | 66* | · | · | ·
CN1CCN(c2ccc(S(=O)(=O)C(F)(F)F)cc2[N+](=O)[O-])CC1 | 5 | 7 | -15 | 10 | 9
CCOc1ccc(S(=O)(=O)Nc2cc(Cl)c(O)c3ccccc23)cc1 | · | 9 | · | · | ·
CO/N=C/c1ccc(N2CCN(C)CC2)c([N+](=O)[O-])c1 | · | + | · | · | ·
CCc1c(C)nc2n(c1=O)C[C@H](C(=O)N(Cc1ccccc1)C(C)C)CS2 | · | -18 | · | · | ·
CC(=O)OCC1=C(C(=O)O)N2C(=O)C(NC(=O)c3ccc(COc4cccc(Cl)c4Cl)o3)C2SC1 (centres undefined) | 100* | -7 | 9 | 8 | 100*
CCCCNC(=O)c1sc(=S)n2c1[nH]c(=O)c1ccccc12 | 74 | -20 | 9 | 7 | 82*
Cc1cc(=O)[nH]c(-n2nc(C)cc2N)n1 | · | 96* | · | · | ·
O=C(NCCNc1ccc(Nc2ccccn2)nn1)[C@@H]1CCCO1 | · | 52* | · | · | ·
O=C(O)c1cn(-c2ccc(N3CCCC3)c(F)c2)c2c(F)c(F)c(F)cc2c1=O | 8 | 1 | 7 | -5 | 100*
O=C(Nc1ccc(Cl)cc1)c1cc2c(cc1O)[nH]c1ccccc12 | 95* | 3 | 1 | 15 | 98*
CC(C)(C)c1ccc(-c2csc(NC(=O)c3cccc(N4C(=O)CCC4=O)c3)n2)cc1 | · | -8 | · | · | ·
Cc1cccc(-c2c(NC(=O)c3ccco3)n(C)c3ccccc3c2=O)c1 | · | -3 | · | · | ·
Brc1ccc2c(c1)C(c1ccc(N3CCOCC3)cc1)=NNC(c1cccs1)=N2 | 1 | 13 | 2 | 10 | -16
Cc1nnc(Sc2cc(NCCO)c([N+](=O)[O-])c3nonc23)s1 | 3 | 5 | 29 | 10 | 4
O=C(Nc1ccc(Cl)cc1)/C(=C/c1cccc(O)c1)c1nc2ccccc2s1 | 69 | 6 | 6 | 2 | 89*
O=C1OC(c2ccc(O)cc2)(c2ccc(O)cc2)c2ccccc21 | 7 | -7 | -1 | 0 | 0
CCn1cc(C(=O)NCc2cccnc2)c(=O)c2cc(F)c(N3CCN(C(=O)c4ccco4)CC3)cc21 | 96* | 7 | -17 | · | 100*
Cc1ccc(CC(=O)Nc2ccccc2C#N)c(C)c1 | · | -6 | · | · | ·
O=C(CN1CCN(Cc2ccccc2)CC1)NN=Cc1ccccc1F | 2 | · | · | -2 | 2
CCCCCCC(=O)N1CCN(c2cc3c(cc2F)c(=O)c(C(=O)O)cn3CC)CC1 | · | -20 | 1 | · | ·
SMILES | Sa RN4220 lethal | PriA SSB inh | CCHF vOTU inh | Mtb hypoxia inh | Sa ugtP lethal
COC(=O)c1sc2cccc(F)c2c1S(=O)(=O)NCc1cccnc1 | · | 52* | · | · | ·
CN(N=Cc1ccc(Cl)cc1Cl)c1ncc(Cl)cc1C(F)(F)F | -1 | · | · | 0 | 54
Cn1c(C(=O)Nc2nc(-c3ccccn3)cs2)cc2ccccc21 | · | 93* | · | · | ·
Cc1ccc(OCc2nc(C#N)c(N3CCC(C)CC3)o2)cc1 | · | 96* | · | · | ·
CN(C)S(=O)(=O)c1cccc(NC(=S)NN=Cc2cc(Br)ccc2O)c1 | -4 | 47* | · | -2 | 0
CC(=O)c1cccc(NC(=O)C2Cc3c(-c4cccc(C(C)=O)c4)ccnc3O2)c1 (centres undefined) | · | · | 11 | · | ·
COc1cc(Cl)cc(C(c2c(C(=O)O)[nH]c3ccccc23)c2c(C(=O)O)[nH]c3ccccc23)c1O | 25 | 6 | 25 | 0 | -6
Cc1ccc(-c2nc(C#N)c(N3CCCCCC3)o2)cc1 | · | 99* | · | · | ·
O=C(c1cccc([N+](=O)[O-])c1)N1CCN(C(c2ccccc2)c2ccccc2)CC1 | · | 3 | · | · | ·
COC(=O)c1ccc(Oc2coc3cc(OC(=O)N4CCOCC4)ccc3c2=O)cc1 | · | 1 | · | · | ·
CCc1ccc(OCC(=O)NNCC(=O)Nc2ccc(OC)cc2)cc1 | 2 | 4 | -4 | 57* | 2
c1ccc(-c2nc([P+](c3ccccc3)(c3ccccc3)c3ccccc3)c(N3CCCCCC3)o2)cc1 | · | 37* | · | · | ·
Cc1ccc(NS(=O)(=O)c2cc(Br)cnc2N)c(Cl)c1 | 14 | 1 | 16 | 4 | -8
O=c1c2ccccc2nc(/C=C/c2ccccc2F)n1-c1ccccc1O | 98* | 1 | -3 | -11 | 99*
CC[n+]1c(/C=C2\Sc3ccccc3N2C)ccc2cccc(C)c21 | 100* | · | 21 | · | 101*

Screening results from PubChem.
